An excerpt weighted towards active compounds, which were near 3.5% of everything screened.
GPR151 ag: activates the human receptor GPR151; Q8TDV0; PathHunter beta-arrestin GPR151 cells, luminescence; activation, % at 11.2 µM; hit rate 1% among 650,000; AID 1508602; in the data active means activation above about 4.9%;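 further: 0% = median of compound wells and 100% = cells with positive control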
FBW7 act: human FBW7 E3 ligase activation, primary screen | AlphaScreen FBW7–phospho-cyclin E peptide binding, activator screen | normalized activity (activation), % at 26.1 µM | hit rate 0.13% among 650,000 | AID 1259310; in the data active means normalized activity above about 1.9%;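 further: purified mutant Fbw7 with reduced substrate affinity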
TEAD-YAP block: TEAD-YAP interaction inhibition; HEK-TIYL cells, TEAD-Gal4/YAP UAS-luciferase luminescence; hit rate 1.4% among 640,000; inhibition, % at 9.12 µM; in the data active means inhibition above about 32%;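 further: 0% = median of test compound wells and 100% = reference inhibitor wells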
MITF primary: human MITF inhibition, primary screen; inhibition, % at 2.6 µM; O75030; AlphaScreen MITF homodimerization, bead proximity signal; hit rate 0.91% among 650,000; AID 1259374; in the data active means inhibition above about 50%;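 further: 0% = vehicle wells with protein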
Target sequence (O75030 whole entry, looked up): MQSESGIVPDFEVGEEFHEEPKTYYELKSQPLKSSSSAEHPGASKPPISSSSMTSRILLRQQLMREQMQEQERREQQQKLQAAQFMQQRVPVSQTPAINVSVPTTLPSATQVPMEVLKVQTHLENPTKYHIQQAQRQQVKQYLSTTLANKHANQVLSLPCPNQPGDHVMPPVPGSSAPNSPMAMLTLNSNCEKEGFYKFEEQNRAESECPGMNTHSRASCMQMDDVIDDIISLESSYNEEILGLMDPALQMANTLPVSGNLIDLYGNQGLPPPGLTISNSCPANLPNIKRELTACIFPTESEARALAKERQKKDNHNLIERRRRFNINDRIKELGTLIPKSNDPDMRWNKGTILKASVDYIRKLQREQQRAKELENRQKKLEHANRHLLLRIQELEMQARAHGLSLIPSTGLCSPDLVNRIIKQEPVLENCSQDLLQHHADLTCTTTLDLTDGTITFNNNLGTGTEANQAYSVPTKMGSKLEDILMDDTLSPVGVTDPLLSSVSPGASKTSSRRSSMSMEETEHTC
Starred values were filed as active, the others as inactive; . = no result shown.

SMILES | GPR151 ag | FBW7 act | TEAD-YAP block | MITF primary
Oc1ccc2cc(Br)ccc2c1Br | -0.1 | 2.1* | -5.6 | 24.1
CCc1ccc(NC(=S)N(Cc2ccccc2)Cc2cccs2)cc1 | -0.6 | 0.0 | 53.7* | -6.3
COc1ccc(O)c(/C=N/N=C2/NC(=O)C(C)S2)c1 (stereo not drawn) | -8.1 | -0.3 | 67.7* | -7.4
O=C(CCl)N1CCN(S(=O)(=O)c2ccccc2)CC1 | -0.4 | 0.0 | 34.5* | 11.4
CC(=O)c1c(C)n(-c2ccc(N(C)C)cc2)c2ccc(O)cc12 | -0.1 | -0.1 | 40.2* | 5.1
O=C(NC(=S)Nc1ccccc1C(=O)O)c1cncc(Br)c1 | -0.9 | 0.1 | 5.7 | 17.4
COc1ccc(/C=C2\SC(=Nc3cc(C)cc(C)c3)NC2=O)c(OC)c1 | 0.0 | -0.5 | 57.2* | 0.2
CCSC1=NSC2=NC(=O)/C(=C\c3ccc(OC)c(OC)c3)C(=N)N12 | 0.6 | -0.1 | -14.5 | -3.7
Cc1ccc(CN2CC(C(=O)Nc3ncc(C)s3)CC2=O)cc1 (stereo not drawn) | -0.7 | -0.1 | 44.5* | -6.8
CCS(=O)(=O)N1CCN(Cc2ccc(OC)cc2OC)CC1 | -0.5 | 0.0 | 6.9 | 41.7
O=C(Nc1cc(Cl)ccc1Oc1ccc2ccccc2c1Br)c1cc(Cl)cc(I)c1O | -0.7 | 0.0 | -4.7 | 5.7
COc1ccc(-c2cc(C(=O)NCc3ccc(F)cc3)c3ccccc3n2)cc1 | -0.1 | 0.0 | -0.5 | -4.9
Cc1cccc(-n2ncc3c(Nc4cccc5c4CCCC5)ncnc32)c1 | 0.5 | 0.1 | 41.6* | 17.6
CCN1CCN(c2c(Cl)cccc2NC(=O)c2cccc3ccccc23)CC1 | 1.9 | 0.0 | 35.3* | 8.1
CC(=O)NC(c1ccc(F)cc1)c1ccc2cccnc2c1O (stereo not drawn) | -1.3 | -1.5 | 85.1* | 44.3
COc1cccc(NC(=O)CSc2nc(NC3CCCCC3)c3ccccc3n2)c1 | 0.7 | 0.2 | 43.6* | 13.9
Cc1cccc(-c2c(C#N)cnc3cc(C)nn23)c1 | 0.0 | 0.0 | 32.8* | -7.1
CC(O)c1ccc(N2Cc3ccccc3C2=O)cc1 (stereo not drawn) | -7.0 | 0.0 | 55.9* | -6.7
CC1CCN(S(=O)(=O)c2cccc(N)c2)CC1 | 0.1 | -0.1 | 2.9 | 5.0
CCCNS(=O)(=O)c1cccc2nonc12 | -1.9 | 0.1 | -4.2 | 13.5
CC(=O)NN(C(N)=O)c1nc(N2CCOCC2)nc(N2CCOCC2)n1 | -0.3 | 0.0 | 7.8 | -3.0
O=C(/C=C/c1ccccc1)Nc1ccc(S(=O)(=O)Nc2nccs2)cc1 | 0.0 | -0.2 | -9.4 | -1.3
O=C(Oc1cccc(NC(=O)c2ccco2)c1)c1ccc(F)c(S(=O)(=O)N2CCOCC2)c1 | 0.2 | 0.1 | 2.2 | -14.2
O=C(CSc1cccc[n+]1[O-])N1CCC(Cc2ccccc2)CC1 | 1.3 | 0.0 | -0.8 | -11.0
Cc1noc(C)c1COc1ccc(C(=O)OCC(=O)NC(=O)NC2CCCCC2)cc1 | 1.3 | 0.1 | 12.5 | 3.9
SMILES | GPR151 ag | FBW7 act | TEAD-YAP block | MITF primary
CNC(=O)c1ccccc1Nc1cc(Nc2ccc(C(=O)N3CC[C@H](O)C3)cc2OC)ncc1C(F)(F)F | 0.8 | 0.1 | 33.1* | 15.1
O=C1N/C(=C/c2ccc3c(c2)OCO3)C(=O)N1c1cccc(Cl)c1 | -0.3 | 0.0 | 1.5 | 15.9
Oc1ccc(/C=N/NC(=S)Nc2cccnc2)c(O)c1 | -0.3 | -1.3 | 3.8 | 119.0*
O=C(c1ccccc1[N+](=O)[O-])N1CC2C3C=CC(C3)C2C1 (stereo not drawn) | -0.2 | -0.1 | 4.6 | -1.6
COc1cccc(/C=C2/NC(=S)NC2=O)c1O | -0.3 | 0.1 | 41.2* | -2.3
CNC(=O)c1ccccc1Nc1cc(Nc2ccc(N3CCC(N(C)C)C3)cc2OC)ncc1C#N (stereo not drawn) | -0.6 | -0.1 | 44.1* | 8.9
CN(C(=O)C1(C)COc2ccccc2O1)c1ccc(-c2cn[nH]c2)cc1 (stereo not drawn) | -1.3 | -0.1 | -1.4 | -9.1
COc1ccc(C(=O)Nn2c(SCC(=O)c3ccc(Cl)cc3)nc3ccccc3c2=O)cc1 | 1.3 | 0.5 | 77.3* | -1.7
COc1cccc(C2=CC(c3ccccc3C)n3nnnc3N2)c1 (stereo not drawn) | -1.1 | -0.1 | 44.4* | -6.1
Cc1cc2ncn(C(=O)c3c(-c4ccccc4)noc3C)c2cc1C | 0.6 | 0.1 | 10.5 | 2.3
CCCCC1=CC2=C(c3ccco3)C(=O)C(C)(OC(=O)c3ccc(OC)cc3)C(=O)C2=CO1 (stereo not drawn) | -0.8 | 0.1 | . | 20.7
CCOC(=O)c1ccc(N/C=C\C(=O)c2ccc3c(c2)OCO3)cc1 | -0.9 | 0.0 | 33.0* | -10.6
OC1CCN(Cc2ccc3ccccc3c2)CC1 | 0.9 | 0.0 | 4.2 | -1.1
O=C(NC1CC1)c1ccc(-c2nc(NCCCN3CCCC3=O)c3ncn(-c4ccccc4)c3n2)cc1 | 0.3 | -0.1 | 63.7* | 1.3
C/C(=N\Nc1cccc(C(F)(F)F)c1)C1CC1 | 0.9 | 3.4* | -8.0 | 39.9
CCCS(=O)(=O)N1CCCc2cc(NC(=O)c3cccc(Br)c3)ccc21 | 0.0 | -0.2 | -17.5 | -2.7
CC(C)c1c(O)nc(SCC(=O)NCc2ccco2)[nH]c1=O | 3.4 | 0.0 | 11.4 | 7.8
COC(=O)c1ccc2nc(-c3ccc(F)cc3)cn2c1 | -8.5 | 0.0 | 41.9* | 2.5
O=C1CN(S(=O)(=O)c2ccc3[nH]c4c(c3c2)CCCC4)c2ccccc2N1 | 0.5 | 0.1 | 61.8* | -14.8
COc1ccccc1/C=C/C=N\NC(=O)CCn1cnc2ccccc21 | -0.1 | 0.0 | 53.5* | -13.1
COc1cc([N+](=O)[O-])cc(/C=N/NC(=O)c2ccc(F)cc2)c1O | -0.1 | -0.8 | 54.2* | 63.1*
CC(C)Cn1c(=O)[nH]c2nc(-c3cnn(C)c3)cnc21 | 0.0 | -0.1 | 0.5 | 11.1
COc1ccc(Br)cc1CN1CCN(C(=O)c2ccccc2)CC1 | 0.4 | -0.1 | 8.3 | 43.2
COC(=O)c1c(NC(=O)c2ccc(S(=O)(=O)N(C)C3CCCCC3)cc2)sc2c1CCN(C(C)C)C2 | 1.3 | -0.1 | 2.9 | -11.4
O=C(N/N=C/c1cc(Cl)cc(Br)c1O)c1cccnc1 | 2.0 | -0.2 | 78.5* | 64.4*
SMILES | GPR151 ag | FBW7 act | TEAD-YAP block | MITF primary
CC(C)n1cnc2c(NCc3cccnc3)nc(-c3ccc(C(N)=O)cc3)nc21 | 0.0 | -0.1 | 38.8* | 26.2
Cc1ccc(C(=O)Nc2cccc(OC(=O)c3cc(S(=O)(=O)N4CCOCC4)ccc3Cl)c2)cc1 | -5.7 | -0.1 | 82.7* | 1.3
COc1cc(-c2ccc(N=Nc3ccc4c(S(=O)(=O)O)cc(S(=O)(=O)O)c(N)c4c3O)c(OC)c2)ccc1N=Nc1ccc2c(S(=O)(=O)O)cc(S(=O)(=O)O)c(N)c2c1O | -1.6 | -0.2 | . | 77.4*
CCCNc1nc(Nc2ccc3ncccc3c2)nc2c1ncn2-c1ccccc1 | 1.8 | 0.0 | 34.4* | 5.0
COc1cc2ccccc2cc1C(=O)Nc1nc2c(s1)CCCC2 | -1.4 | 0.4 | -70.4 | -9.0
O=C(Nc1ccc2c(c1)CN(C(=O)Cn1cncn1)CC2)c1ccccc1Cl | -0.5 | -0.2 | 46.6* | 4.5

Screens as filed in PubChem BioAssay.
